USP17 block: blocks human USP17 ubiquitin-rhodamine cleavage; inhibition, % at 50 µM; A8MUK1; purified USP17, Ub-rhodamine cleavage fluorescence, 3 h; hit rate 6.5% among 47,000
USP28 inh: inhibitors of human USP28 deubiquitinase; Q96RU2; purified USP28, Ub-rhodamine cleavage fluorescence, 30 min; inhibition, % at 25 µM; hit rate 3% among 47,000; AID 1645857
USP30 inh: human USP30 deubiquitinase inhibition; Q70CQ3; purified USP30, Ub-rhodamine cleavage fluorescence; inhibition, % at 25 µM; hit rate 5.3% among 47,000; AID 1645860
OTUD3 inh: human OTUD3 deubiquitinase inhibition; Q5T2D3; purified OTUD3, Ub-rhodamine fluorescence, 2 h; inhibition, % at 25 µM; hit rate 0.7% among 47,000; AID 1645858
Target sequence (Q5T2D3 whole entry, looked up): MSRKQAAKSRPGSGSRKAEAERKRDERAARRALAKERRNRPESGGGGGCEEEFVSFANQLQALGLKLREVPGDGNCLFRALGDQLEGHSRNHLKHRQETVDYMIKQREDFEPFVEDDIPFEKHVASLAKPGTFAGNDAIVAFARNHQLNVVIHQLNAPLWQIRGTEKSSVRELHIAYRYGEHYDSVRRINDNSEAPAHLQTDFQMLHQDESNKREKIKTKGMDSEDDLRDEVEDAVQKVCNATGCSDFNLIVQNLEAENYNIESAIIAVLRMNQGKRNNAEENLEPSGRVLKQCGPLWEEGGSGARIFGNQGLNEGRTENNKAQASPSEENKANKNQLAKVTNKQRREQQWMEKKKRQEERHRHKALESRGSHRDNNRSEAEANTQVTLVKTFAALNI
Numbers without * were called inactive; . = not tested or not shown. Sampled rows, rich in hits. Any-hit rate of the full collection: about 11%. Cut-off read from the data, not from the text of the source: active = inhibition above about 30%; inactive = the rest.

SMILES	USP17 block	USP28 inh	USP30 inh	OTUD3 inh
CC(C)n1ncc2c(C(=O)NCCc3ccc(Cl)cc3)cc(C3CC3)nc21	-27	38*	-88	-6
Cc1cc(C)c(C)c(Oc2coc3cc(OC(=O)c4ccc(F)cc4)ccc3c2=O)c1	5	11	26	6
Oc1cc(O)cc(/C=C/c2ccc(O)c(O)c2)c1	40*	49*	31*	47*
Cn1c(=O)cc(C(=O)Nc2cc(C(F)(F)F)cc(C(F)(F)F)c2)[nH]c1=O	21	12	36*	14
Cc1cccc(NC(=O)Cn2c(=O)nc(N(C)c3ccccc3)c3ccccc32)c1	23	41*	15	1
Cc1c(C)n(Cc2ccncc2)c2ncnc(NCc3cccnc3)c12	-7	-3	8	-1
O=C(Cn1c(=O)[nH]c2c(-c3ccccc3)c[nH]c2c1=O)NCc1ccco1	45*	.	.	1
COc1ccc(-c2nnc(SCc3ccccc3C#N)o2)c(OC)c1	25	14	50*	13
CC(=O)Nc1cccc(NC(=O)c2nc3ccccc3n(C)c2=O)c1	0	7	8	8
O=C(Nc1ccc2c(c1)OCO2)c1ccc(CN2CCc3ccccc3C2)cc1	29	31*	1	0
CS(=O)(=O)N1CCc2ccc(C(=O)Nc3ccc(F)cc3)cc21	33*	-8	-27	-7
CCC1=C(c2ccc(C)cc2)S(=O)(=O)NC1=NCC(=O)NCc1ccccc1F	60*	13	27	10
CSc1ncccc1C(=O)Nc1ccnn1Cc1ccccc1Cl	8	6	15	3
Cc1nc(-c2cccc(NC(=O)c3cccc(F)c3)c2)cs1	-8	12	-13	-9
CCC(NC(=O)c1ccc2c(c1)OCO2)c1ccccc1 (stereo not drawn)	-22	-10	3	-10
COc1ccc(CN(C(=O)c2cc(-c3ccc(C)cc3)on2)C2CCS(=O)(=O)C2)cc1 (stereo not drawn)	25	17	50*	3
O=C1CCSc2ccc(C(=O)O)cc2N1	0	-6	-3	2
O=C(NC(Cc1ccccc1)c1nc2ccccc2[nH]1)c1ccc2ccccc2n1 (stereo not drawn)	.	14	-8	6
COc1ccc2c(c1)CCc1c-2n[nH]c1C(=O)N1CCC(C(N)=O)CC1	24	9	30*	7
CCc1nc(-c2ccc3c(c2)nnn3CCN2CCCCC2)no1	-1	0	-14	-2
Cc1nc(-c2ccc(C(=O)Nc3ccc(F)cc3)cc2)cs1	19	21	33*	10
O=C(CCCc1ccccc1)Nc1nnc(C2CC(=O)N(c3ccccc3)C2)s1 (stereo not drawn)	41*	.	.	10
COc1cccc(NC(=O)C2CCN(C(=O)c3cc(-c4cccnc4)n[nH]3)CC2)c1	0	57*	9	2
COc1ccccc1CNC(=O)CCCn1c(=O)c2ccccc2n(CC(=O)N2CCN(c3ccccc3)CC2)c1=O	57*	-6	-2	2
C=C(NC(=O)C(=C)NC(=O)C(=C)NC(=O)C(=C)NC(=O)c1ccc2c(n1)-c1coc(n1)C(=C)NC(=O)C(=C)NC(=O)c1csc(n1)C(C)NC(=O)c1csc(n1)CNC(=O)c1coc(n1)C(CSC)NC(=O)C(C(C)O)NC(=O)c1csc-2n1)C(=O)O (stereo not drawn)	-39	-50	-314	-28
SMILES	USP17 block	USP28 inh	USP30 inh	OTUD3 inh
O=C(CSc1ncnc2c1sc1cccc(F)c12)N1CCOCC1	-5	-5	-50	0
OC(CN1CCN(c2ccc(F)cc2)CC1)c1ccc2c(c1)CCN2 (stereo not drawn)	58*	17	61*	13
Cc1ccc(OCC(=O)NCC(c2ccco2)N2CCCC2)cc1 (stereo not drawn)	-4	3	2	11
COCCCn1c(-c2ccc([N+](=O)[O-])cc2)nc2c(c(=O)c3ccccc3n2C)c1=O	10	1	-10	-3
Cc1ccccc1CNC(=O)N1C[C@H]2C[C@H]3[C@](C1)(CN(Cc1cccnc1)S3(=O)=O)O2	13	7	27	14
CCCc1c(C(=O)NC2CCCCC2)cnn1-c1ccc(Cl)cc1	36*	7	21	5

Source: PubChem BioAssay (Buhrlage Lab, Dana-Farber Cancer Institute and Novartis Institutes for BioMedical Research (Cambridge, Mass))
